Laboratory results as given in PubChem BioAssay AID1159580 (chemical genetic matrix, 2015).
About 2,000 (36%) of roughly 5,500 compounds were called active. Another 18% or so got no clear call; they are omitted. Rule as the data show it: active = normalized growth mostly below about 0.91 (no sharp cut-off); inconclusive = no clear call, values can overlap the other calls; inactive = mostly above about 0.92. This is one part of the list.

Test: chemical genetic growth profiling, strain panel (AID 1159580);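 also: tested at 20 µM; growth read once vehicle control cultures reached saturation at 30 °C; 1 = growth at the plate median or of vehicle wells; lower values mean less growth of the strain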
Settings: growth OD

Measured: normalized growth

O=c1c(-c2cc(O)c(O)c(O)c2)coc2cc(O)c(O)c(O)c12
inactive: S. cerevisiae deletion strains, locus YJL187C, strain SWE1, hits give low values 0.975 | S. cerevisiae deletion strains, locus YJR075W, strain HOC1, hits give low values 0.929 | S. cerevisiae deletion strains, locus YKL009W, strain mrt4, hits give low values 1.07 | S. cerevisiae deletion strains, locus YKL068W, hits give low values 1.01 | S. cerevisiae deletion strains, locus YKL085W, strain MDH1 (second series), hits give low values 1.02 | S. cerevisiae deletion strains, locus YKL085W, strain MDH1, hits give low values 1.02 | S. cerevisiae deletion strains, locus YKL160W, strain elf1, hits give low values 0.952 | S. cerevisiae deletion strains, locus YKR001C, strain vps1, hits give low values 0.987 | S. cerevisiae deletion strains, locus YKR026C, strain gcn3, hits give low values 0.995 | S. cerevisiae deletion strains, locus YKR091W, strain srl3, hits give low values 1.02 | S. cerevisiae deletion strains, locus YLL001W, strain dnm1, hits give low values 0.965 | S. cerevisiae deletion strains, locus YLL026W, hits give low values 1.01 | S. cerevisiae deletion strains, locus YLL041C, strain sdh2, hits give low values 1 | S. cerevisiae deletion strains, locus YLR027C, strain aat2, hits give low values 0.974 | S. cerevisiae deletion strains, locus YLR102C, strain apc9, hits give low values 1 | S. cerevisiae deletion strains, locus YLR221C, strain rsa3, hits give low values 0.981 | S. cerevisiae deletion strains, locus YLR258W, strain gsy2, hits give low values 0.988 | S. cerevisiae deletion strains, locus YLR262C, strain YPT6 (second series), hits give low values 0.889 | S. cerevisiae deletion strains, locus YLR262C, strain YPT6, hits give low values 0.758 | S. cerevisiae deletion strains, locus YLR268W, strain sec22, hits give low values 0.898 | S. cerevisiae deletion strains, locus YLR320W, strain mms22, hits give low values 0.941 | S. cerevisiae deletion strains, locus YLR330W, strain CHS5, hits give low values 0.93 | S. cerevisiae deletion strains, locus YLR342W, strain FKS1, hits give low values 0.954 | S. cerevisiae deletion strains, locus YLR370C, strain arc18, hits give low values 0.911 | S. cerevisiae deletion strains, locus YLR384C, strain iki3, hits give low values 1 | S. cerevisiae deletion strains, locus YML124C, strain tub3, hits give low values 0.99 | S. cerevisiae deletion strains, locus YMR078C, strain ctf18, hits give low values 0.994 | S. cerevisiae deletion strains, locus YMR125W, strain sto1, hits give low values 1.06 | S. cerevisiae deletion strains, locus YMR129W, hits give low values 1.03 | S. cerevisiae deletion strains, locus YMR205C, strain PFK2, hits give low values 0.961 | S. cerevisiae deletion strains, locus YMR223W, strain ubp8, hits give low values 0.94 | S. cerevisiae deletion strains, locus YMR307W, strain GAS1, hits give low values 0.638 | S. cerevisiae deletion strains, locus YNL071W, strain lat1, hits give low values 1.01 | S. cerevisiae deletion strains, locus YNL233W, strain BNI4, hits give low values 0.876 | S. cerevisiae deletion strains, locus YNL248C, strain rpa49, hits give low values 0.935 | S. cerevisiae deletion strains, locus YNL250W, strain rad50, hits give low values 0.998 | S. cerevisiae deletion strains, locus YNL271C, strain bni1, hits give low values 0.986 | S. cerevisiae deletion strains, locus YNL298W, strain CLA4, hits give low values 0.974 | S. cerevisiae deletion strains, locus YNL307C, strain MCK1, hits give low values 0.986 | S. cerevisiae deletion strains, locus YNL322C, strain KRE1 (second series), hits give low values 1.01 | S. cerevisiae deletion strains, locus YNR049C, strain mso1, hits give low values 1.01 | S. cerevisiae deletion strains, locus YOL012C, strain htz1 0.414 | S. cerevisiae deletion strains, locus YOR001W, strain rrp6, hits give low values 0.949 | S. cerevisiae deletion strains, locus YOR070C, strain gyp1, hits give low values 0.978 | S. cerevisiae deletion strains, locus YOR080W, strain dia2, hits give low values 0.975 | S. cerevisiae deletion strains, locus YOR083W, strain WHI5, hits give low values 0.903 | S. cerevisiae deletion strains, locus YOR136W, strain idh2, hits give low values 0.987 | S. cerevisiae deletion strains, locus YOR184W, strain ser1, hits give low values 0.88 | S. cerevisiae deletion strains, locus YOR265W, strain rbl2, hits give low values 1 | S. cerevisiae deletion strains, locus YOR316C, strain cot1, hits give low values 1 | S. cerevisiae deletion strains, locus YPL055C, strain LGE1, hits give low values 0.783 | S. cerevisiae deletion strains, locus YPL106C, strain sse1, hits give low values 0.91 | S. cerevisiae deletion strains, locus YPL240C, strain hsp82, hits give low values 0.988 | S. cerevisiae deletion strains, locus YPL241C, strain CIN2, hits give low values 0.948 | S. cerevisiae deletion strains, locus YPR119W, strain clb2, hits give low values 1.02 | S. cerevisiae deletion strains, locus YPR141C, strain kar3, hits give low values 1 | S. cerevisiae deletion strains, locus YPR163C, strain tif3, hits give low values 0.998 | S. cerevisiae deletion strains, locus YPR167C, strain met16, hits give low values 1.01 | S. cerevisiae deletion strains, strain wtn01, hits give low values 0.934
active: S. cerevisiae deletion strains, locus YJR043C, strain POL32, hits give low values 0.752 | S. cerevisiae deletion strains, locus YKL190W, strain CNB1, hits give low values 0.86 | S. cerevisiae deletion strains, locus YLR039C, strain RIC1, hits give low values 0.626 | S. cerevisiae deletion strains, locus YLR058C, strain SHM2, hits give low values 0.377 | S. cerevisiae deletion strains, locus YLR342W, strain FKS1 (second series), hits give low values 0.648 | S. cerevisiae deletion strains, locus YLR357W, strain rsc2, hits give low values 0.753 | S. cerevisiae deletion strains, locus YLR371W, strain rom2, hits give low values 0.885 | S. cerevisiae deletion strains, locus YLR418C, strain cdc73, hits give low values 0.797 | S. cerevisiae deletion strains, locus YML016C, strain PPZ1, hits give low values 0.853 | S. cerevisiae deletion strains, locus YML032C, strain rad52, hits give low values 0.905 | S. cerevisiae deletion strains, locus YML120C, strain ndi1, hits give low values 0.747 | S. cerevisiae deletion strains, locus YMR058W, strain fet3, hits give low values 0.761 | S. cerevisiae deletion strains, locus YMR231W, strain pep5, hits give low values 0.821 | S. cerevisiae deletion strains, locus YNL067W, strain RPL9B, hits give low values 0.841 | S. cerevisiae deletion strains, locus YNL153C, strain GIM3, hits give low values 0.582 | S. cerevisiae deletion strains, locus YNL209W, strain ssb2, hits give low values 0.804 | S. cerevisiae deletion strains, locus YNR052C, strain pop2, hits give low values 0.695 | S. cerevisiae deletion strains, locus YOL147C, strain pex11, hits give low values 0.865 | S. cerevisiae deletion strains, locus YOR061W, strain CKA2, hits give low values 0.87 | S. cerevisiae deletion strains, locus YOR069W, strain VPS5, hits give low values 0.926 | S. cerevisiae deletion strains, locus YOR106W, strain vam3, hits give low values 0.686 | S. cerevisiae deletion strains, locus YOR144C, strain elg1, hits give low values 0.915 | S. cerevisiae deletion strains, locus YOR270C, strain vph1, hits give low values 0.572 | S. cerevisiae deletion strains, locus YOR290C, strain snf2, hits give low values 0.344 | S. cerevisiae deletion strains, locus YPL051W, strain arl3, hits give low values 0.817 | S. cerevisiae deletion strains, locus YPL078C, strain atp4, hits give low values 0.856 | S. cerevisiae strains, strain wild type, hits give low values 0.78
